Compounds with a hit are over-represented: about 12% of the library has one in this group of screens.
m-calpain inh: calpain II (pig) inhibition | purified calpain II, fluorogenic peptide substrate, 30 min | inhibition, % at 16 µM | actives 0.37% (n = 220,000) | AID 1236;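 active = inhibition above about 50%, limit read from the data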
KCC2 mod: modulates chloride dependent transport by human KCC2 | Q9H2X9 | KCC2 cells, thallium flux FluoZin-2 fluorescence | B-score of Tl+ flux slope (higher = more flux/activation; lower = inhibition) at 10 µM | actives 2.2% (n = 190,000) | AID 1456;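 active = thallium flux slope and its plate-corrected score both differing from the plate sample mean at a set confidence after two filtering rounds, in either direction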;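 note: slope of fluorescence scaled to starting intensity during 10 to 20 s after thallium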
L major viab: inhibitors of Leishmania major promastigote growth | Leishmania major promastigotes, resazurin fluorescence viability | actives 9% (n = 200,000) | inhibition, % at 10 µM | AID 1063; in the data active = inhibition above about 50%;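 note: promastigotes grown with compound for 44 hours at 28 °C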
WT yeast gro inh: growth inhibition of WT yeast, mitochondrial fusion screen; mitochondrial fusion phenotypic screen, WT strain; inhibition, % at 10 µM; actives 2.1% (n = 190,000); AID 1362; in the data active = inhibition above about 58%; tested in S. cerevisiae
ROMK primary: human ROMK K+ channel modulation, primary screen; AID 1918; Tet-inducible ROMK, thallium flux fluorescence; actives lie on both sides; actives 2% (n = 130,000); B-score at 10 µM;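 active = signal ratio slope over the read window, or its plate-corrected B-score, at least 3 SD from the plate mean, either direction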;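 note: B-score of the F/F0 ratio slope over 7 to 12 s after thallium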
* marks the source's active call; other numbers are inactive results; x = not tested or not shown.

SMILES	m-calpain inh	KCC2 mod	L major viab	WT yeast gro inh	ROMK primary
Cc1ccc(C)n1-c1ccc(C(=O)Nc2ccccc2)cc1	-5	-0.58	12	4	-0.44
Cc1ccc(N=N/C(=C\O)C(=O)c2ccc(Cl)cc2)cc1	-52	2	91*	97*	1.2
COc1ccc([N+](=O)[O-])cc1NC(=O)C(C)OC(=O)c1ccccn1 (stereo not given)	-8	0.14	4	13	-0.31
COc1ccc(/C=C/C(=O)Oc2ccc(C)c(C)c2)cc1OC	-13	-0.74	21	17	0.048
CC(C)=CCC/C(C)=C/C=N/NC(=O)c1ccccc1[N+](=O)[O-]	4	-0.12	94*	5	0.032
COc1ccc(NC(=O)/C(C#N)=C/c2ncc([N+](=O)[O-])n2C)c(OC)c1	-25	0.51	x	x	x
CC(Nc1cc(=O)n(C)c(=O)n1C)c1ccccc1 (stereo not given)	-19	0.48	-8	-6	x
CCCn1nnnc1NCc1ccccc1OCc1cccs1	-8	-1.8	7	-5	x
COc1ccc(Cn2nnnc2C(c2cccs2)N2CCCCCC2)cc1 (stereo not given)	24	-0.16	57*	27	x
CCn1cc(CN2CCc3c([nH]c4ccccc34)C2c2cccc(OC)c2)c(C)n1 (stereo not given)	-70	x	29	9	-0.39
Cc1ccc(C(=O)C(C)N(C(=O)c2ccc(Cl)cc2Cl)N2C(=O)CCCC2=O)cc1 (stereo not given)	9	0.16	25	-6	-0.79
CNC(=S)Nc1ccc2nc(C)oc2c1	20	0.33	-2	6	-0.34
CCn1c(NCc2cccc(OC)c2OC)nc2ccccc21	15	0.16	6	15	-0.69
O=C(COc1cccc2ccccc12)Nc1nc2ccccc2[nH]1	18	-1.4	20	67*	-0.51
O=C(N/N=C/C(Br)=C/c1ccccc1)NC1CCCCC1	11	-0.36	3	90*	-0.43
COc1ccc(OC)c2[nH]c(=O)c(CCNC(=O)c3cccs3)cc12	-32	-1.6	11	2	1.1
Cc1[nH]c(=O)[nH]c(=O)c1/C=N/NC(=O)[C@@H](N)CC(C)C	11	2.8	x	x	0.3
CCCCCCSc1nnc(-c2cnn(-c3ccccc3)c2-n2cccc2)n1C	56*	-2.6	4	53	-2.4
CC(=O)/C(=C/Nc1ccc(Oc2ccccc2)cc1)c1ccccc1	23	x	-6	61*	x
CCCOC(=O)c1ccc(Oc2cn[nH]c2-c2ccc(OC)cc2O)cc1	43	x	85*	78*	0.49
Nc1ncnc(Oc2cccc(C(F)(F)F)c2)c1[N+](=O)[O-]	-13	-0.54	-1	-1	0.43
CN(C)CCCNc1cc(C(C)(C)C)nc2c(-c3ccccc3)cnn12	-10	1.1	x	x	x
COc1cc(OC)cc(C(=O)NCCNC(=O)c2ccccc2)c1	10	x	1	2	x
Cc1ccc(-c2nc(N)sc2CC(=O)OCC(=O)NCCC(C)C)cc1	-80	0.16	60*	-8	x
CSc1n[nH]c(=O)n1-c1ccc(Cl)cc1	21	0.011	x	x	x
SMILES	m-calpain inh	KCC2 mod	L major viab	WT yeast gro inh	ROMK primary
N#CCn1c(CCl)nc2ccccc2c1=O	5	0.45	84*	10	-0.047
Cc1cccc(C)c1NC(=S)NC1CCCCC1	-17	2.6	10	70*	x
CC(C)OCc1c(C(=O)Nc2nccs2)oc2ccccc12	29	0.65	-3	40	0.87
CCn1c(=N)c(C(N)=O)cc2c(=O)n3cccc(C)c3nc21	x	-1.5	100*	x	x
COc1cc(C(=O)NNC(=S)NC(=O)/C=C/c2ccccc2)cc(OC)c1OC	-7	1.1	x	x	x
Brc1ccccc1CN1CCC(N2CCCCC2)CC1	4	0.55	100*	-4	x
CCOc1ccccc1NC(=S)NC1CCCCC1	17	0.44	92*	5	0.28
Cc1cccc(-c2nnc(SCC3CNC(=O)O3)n2-c2ccc(Cl)cc2)c1 (stereo not given)	19	0.071	96*	5	x
CCc1ccc(NC(=S)N(CCCN2CCOCC2)Cc2ccccn2)cc1	2	0.26	68*	-14	-0.42
Cn1c(CN2CCCCC2)nc2cc(NC(=O)c3ccc(Cl)cc3)ccc21	-13	-0.18	-2	70*	x
O=C1c2ccccc2C(=O)c2c1ncn2-c1ccccc1	-3	-0.38	55*	2	-0.11
CN(Cc1cccnc1)Cc1cn[nH]c1-c1ccc(-c2ccccc2)cc1	-16	-0.083	x	x	x
COc1ccc(CC(=O)NNC(=O)CCc2ccccc2)cc1OC	-9	-0.036	-3	-3	0.28
COc1cccc2c1OC1(C)CC2NC(=O)N1Cc1ccccc1 (stereo not given)	-14	-0.016	4	10	x
Cc1ccc(-c2cc(C(F)(F)F)n3ncc(C(=O)N4CCN(C)CC4)c3n2)cc1	-192	0.2	99*	-6	x
CS(=O)Cc1cc(Sc2ccccc2)nc(-c2cccnc2)n1 (stereo not given)	5	-0.46	1	-4	0.97
COc1ccc(CCNC(=O)CSc2c[nH]c3ccccc23)cc1OC	41	0	-5	-20	0.2
COc1cc(/C=C/C(=O)O)ccc1OS(=O)(=O)c1cc(C)ccc1C	-38	-2.1	-2	-14	0.84
Cc1n[nH]c(=S)n1/N=C/c1ccc(OCc2ccc(Cl)cc2)cc1	0	-0.032	4	24	x
CC(=O)Oc1c(Cl)cc(Cl)cc1/C=C/c1ccc2ccccc2n1	7	0.2	8	83*	x
COc1ccc(CNC(=O)CN(Cc2ccccc2)S(=O)(=O)c2ccc(Cl)cc2)cc1	20	-0.59	98*	2	x
S=C(Nc1ccccc1)N1CCCN1c1ccccc1	-4	1.1	x	x	x
O=C(CNC(=S)N(CCCN1CCOCC1)Cc1cccs1)N1CCCCCC1	-18	0.54	-6	-1	-1.1
O=C(/C=C(\c1ccc(Cl)cc1)n1cncn1)c1ccc(Cl)cc1	0	1	74*	-5	x
COc1cc(NC(=S)N2CCN(CCO)CC2)c(OC)cc1Cl	-2	1.9	-1	4	0.65
SMILES	m-calpain inh	KCC2 mod	L major viab	WT yeast gro inh	ROMK primary
CN(C(=O)c1ccc(COc2ccccc2Br)o1)c1ccccc1	6	-1.9	19	67*	-0.052
CN(C)c1nc(NCc2ccccc2)nc(N/N=C/c2cccc(Br)c2)n1	-4	-0.092	52*	46	0.4
CCOC(=O)c1cccc(NC(=O)CSc2nc3cccnc3n2C)c1	-9	x	26	2	x
O=C(CCl)NCCCN(C(=O)C(Cl)Cl)c1ccc([N+](=O)[O-])cc1	-11	-0.32	x	x	x
Cc1cc(C)cc(Nc2nc(-c3ccc(S(=O)(=O)N4CCCC4)cc3)cs2)c1	-27	0.08	99*	7	1.5
CCOC(=O)Cc1csc(NC(=O)CSc2nnc(-c3ccncc3)o2)n1	19	0.9	51*	17	1.8
O=C1CC(C(=O)NCc2ccccc2)C2(CCCC2)O1 (stereo not given)	-11	0.76	-5	65*	x
COc1ccc(C(c2nnnn2Cc2ccccc2)N2CCN(c3ccccc3)CC2)cc1 (stereo not given)	13	-1.4	2	12	x
